{
  "source": "paper PMC12670160",
  "about": "“A drug-repurposing screen of FDA- and EMA-approved drugs identifies two NF-κB inhibitors active against eumycetoma” (Journal of Antimicrobial Chemotherapy, 2025)",
  "note": "Counter-ions that a name gives are not always drawn. In all, about 5,300 compounds went through this assay and about 130 (2.5%) showed an effect of 50% or more. The sample as a whole holds a higher share of strong results than the screen did. Square brackets hold non-standard residues; d marks the D form. Peptide text beside a SMILES is read from it. dTrp(2-Me) = Cc1[nH]c2ccccc2c1C[C@@H](N)C(=O)O",
  "data": [
    {"tested_on": "M. mycetomatis strain mm55", "settings": "primary screen, metabolic activity vs growth control; 96 h, 2 µM; inhibitor", "units": {"% viability": "%"}, "values": [
      {"smiles": "C[N+]1(C)C2CCC1CC(OC(=O)C(CO)c1ccccc1)C2", "note": "(stereo not drawn) [ONC0003986, methylatropine nitrate]", "% viability": 73.02},
      {"smiles": "Cc1c(C(=O)NCc2cccnc2)nn(-c2ccc(Cl)cc2Cl)c1-c1ccc(Cl)cc1", "note": "[ONC0001432, mj15]", "% viability": 60.06},
      {"smiles": "O=C1c2c(O)cccc2[C@H]([C@@H]2O[C@H](CO)[C@@H](O)[C@H](O)[C@H]2O)c2cc(CO)cc(O)c21", "note": "[ONC0002367, aloin]", "% viability": 94.66},
      {"smiles": "Cc1coc2c1C(=O)C(=O)c1c-2ccc2c1CCCC2(C)C", "note": "[ONC0005254, tanshinone iia tanshinone b]", "% viability": 103.2},
      {"smiles": "C=C(c1ccccc1OCc1cccc(Cl)c1)n1ccnc1", "note": "[Cloconazole HCl]", "% viability": 3.259},
      {"smiles": "CC(=O)N[C@H]1[C@H]([C@H](O)[C@H](O)CO)OC(C(=O)O)=C[C@@H]1N=C(N)N", "note": "[ONC0004525, zanamivir relenza]", "% viability": 62.68},
      {"smiles": "O=C(O)c1ccccc1Nc1cccc(OCc2ccc3ccccc3n2)c1", "note": "[ONC0001414, sr2640]", "% viability": 39.31},
      {"smiles": "CCOC(=O)N1CSCC1C(=O)O", "note": "(stereo not drawn) [ONC0002766, 3ethyl thiazolidine34dicarboxylate]", "% viability": 97.19},
      {"smiles": "Nc1nc(O)c2ncn(COC(CO)CO)c2n1", "note": "[ONC0003983, ganciclovir hydrate]", "% viability": 92.25},
      {"smiles": "CCCC[C@H](NC(C)=O)C(=O)N[C@H]1CC(=O)NCCCC[C@@H](C(=O)O)NC(=O)[C@H](Cc2c[nH]c3ccccc23)NC(=O)[C@H](CCCN=C(N)N)NC(=O)[C@@H](Cc2ccccc2)NC(=O)[C@H](Cc2cnc[nH]2)NC1=O", "note": "[ONC0002156, bremelanotide acetate]", "% viability": 73.73},
      {"smiles": "O=C(NC1CCNCC1)[C@@H]1CC[C@@H]2CN1C(=O)N2OS(=O)(=O)O", "note": "[ONC0001257, relebactam]", "% viability": 62.24},
      {"smiles": "CCS(=O)(=O)N(C)[C@@H]1c2cc(C#N)ccc2OC(C)(C)[C@H]1O.CCS(=O)(=O)N(C)[C@H]1c2cc(C#N)ccc2OC(C)(C)[C@@H]1O", "note": "[ONC0001571, chromanol]", "% viability": 78.85},
      {"smiles": "COc1ccc(C[C@H](C)NC[C@@H](O)c2ccc(O)c(NC=O)c2)cc1", "note": "[ONC0001548, formoterol]", "% viability": 81.88},
      {"smiles": "O=C(C[C@H]1NCCC[C@@H]1O)Cn1cnc2cc(Br)c(Cl)cc2c1=O", "note": "(racemic) [ONC0004939, halofuginone]", "% viability": 90.07},
      {"smiles": "CC(=O)N[C@@H](CS)C(=O)O", "note": "[ONC0000337, acetylcysteine]", "% viability": 67.99},
      {"smiles": "COc1ccc([C@]2(O)CC[C@@H](N3CC[C@@H](NC(=O)CNC(=O)c4cccc(C(F)(F)F)c4)C3)CC2)cn1", "note": "[ONC0000726, incb 3284]", "% viability": 81.5},
      {"smiles": "O=C1O[C@@H](CO)[C@H](O)[C@@H](O)[C@@H]1O", "note": "[ONC0003123, gluconolactone]", "% viability": 67.77},
      {"smiles": "CC(COc1ccccc1)NC(C)[C@H](O)c1ccc(O)cc1", "note": "(stereo partly shown) [ONC0000598, isoxsuprine hydrochloride]", "% viability": 84.27},
      {"smiles": "Cc1[nH]c2ccccc2c1C[C@@H](NC(=O)[C@@H](N)Cc1cnc[nH]1)C(=O)N[C@@H](C)C(=O)N[C@@H](Cc1c[nH]c2ccccc12)C(=O)N[C@H](Cc1ccccc1)C(=O)N[C@@H](CCCCN)C(N)=O", "note": "[ONC0005614, examorelin] (H-H[dTrp(2-Me)]AW[dF]K-NH2)", "% viability": 66.44},
      {"smiles": "CCNC(=O)N1CCN(CCCC(c2ccc(F)cc2)c2ccc(F)cc2)CC1", "note": "[ONC0003498, amperozidehcl]", "% viability": 32.95},
      {"smiles": "O[C@H](CNC[C@@H](O)[C@H]1CCc2cc(F)ccc2O1)[C@@H]1CCc2cc(F)ccc2O1", "note": "[ONC0004039, nebivolol hydrochloride]", "% viability": 98.08},
      {"smiles": "CC(C)c1cc(CNc2nc(Nc3cc(C4CC4)[nH]n3)cc(N3CCN(C)CC3)n2)on1", "note": "[ONC0000976, xl228]", "% viability": 85.75},
      {"smiles": "CC(=O)OCC(=O)[C@@]1(O)[C@@H](C)CC2C3CCC4=CC(=O)C=C[C@]4(C)[C@@]3(F)[C@@H](O)C[C@@]21C", "note": "(stereo partly shown) [ONC0004050, betamethasone acetate]", "% viability": 111.9},
      {"smiles": "On1ncc(C2CCNCC2)c1-c1cccc(-c2ccccc2)c1", "note": "[ONC0002501, php501 trifluoroacetate]", "% viability": 45.31},
      {"smiles": "CC1=C(C(=O)O)N2C(=O)[C@@H](NC(=O)[C@H](N)C3=CCC=CC3)C2SC1", "note": "(stereo partly shown) [ONC0000708, cephradine]", "% viability": 86.49},
      {"smiles": "CCn1cc(-c2cccc(C(F)(F)F)c2)c2sc(C(=N)NC3CCS(=O)(=O)CC3)cc2c1=O", "note": "[ONC0001085, ibrd9]", "% viability": 45.4},
      {"smiles": "CC(C)=CCC[C@](C)(O[C@@H]1O[C@H](CO)[C@@H](O)[C@H](O)[C@H]1O)[C@H]1CC[C@]2(C)[C@@H]1[C@H](O)C[C@@H]1[C@@]3(C)CC[C@H](O)C(C)(C)[C@@H]3CC[C@]12C", "note": "[ONC0002211, ginsenoside ck]", "% viability": 95.28},
      {"smiles": "CC(C)(C)[C@@]1(O)CCN2C[C@@H]3c4ccccc4CCc4cccc(c43)[C@H]2C1", "note": "[ONC0002006, butaclamolhcl]", "% viability": 90.12}
    ]}
  ]
}
